Test results taken from PubChem BioAssay (Tox21).
Inconclusive results are not listed. Calls of active or inactive are those of the source. Unless noted, calls come from the whole dose curve; as a rule, active = well fitted curve in the direction sought with a large enough effect in the repeat runs; inconclusive = weak or mixed curves; inactive = no such curve, though single readings can be large; an effect the other way counts as inactive or inconclusive.

What was measured:
[1] = A CellTox Green Cytotoxicity Assay to monitor cytotoxicity in HepG2 cells - 8 hour (AID 1224890); note: nearly all actives have a fitted effect of over 45% in size
In short: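 HepG2 cells, 600/well, preincubated 5 h with CellTox Green dye, then exposed to Tox21 compounds in DMSO at 37 C for up to 40 h. Dead-cell DNA fluorescence read at the indicated time point.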

[2] = qHTS assay to identify small molecule antagonists of the estrogen receptor alpha (ER-alpha) signaling pathway using the BG1 cell line in the presence of 0.1 nM 17-beta-estradiol - cell viability counter screen (AID 1259241); note: nearly all actives have a fitted effect of over 40% in size
In short: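 Following 5 days in phenol red-free medium with charcoal-stripped serum, VM7Luc4E2 cells received test compounds alongside 0.1 nM 17beta-estradiol (final) at 37C for 22 hr. Live cells were then quantified via protease-substrate fluorescence.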

[3] = qHTS assay to identify small molecule antagonists of the androgen receptor (AR) signaling pathway using the MDA cell line in the presence of 0.5 nM R1881 - cell viability counter screen (AID 1259242); note: nearly all actives have a fitted effect of over 45% in size
In short: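 MDA-kb2 cells (MMTV-luciferase, AR/GR responsive) were treated with compounds plus 0.5 nM R1881 (final) for 16 hr at 37C, 0% CO2. Viability was then read in the same wells as live-cell protease fluorescence (CellTiter-Fluor, 30 min).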

[4] = target: Estrogen receptor (Homo sapiens) (UniProt P03372); assay: qHTS assay to identify small molecule antagonists of the estrogen receptor alpha (ER-alpha) signaling pathway using the BG1 cell line in the presence of 0.1 nM 17-beta-estradiol (AID 1259244); note: nearly all actives have a fitted effect of over 50% in size
Sequence of Estrogen receptor (Homo sapiens) (P03372 whole entry, looked up): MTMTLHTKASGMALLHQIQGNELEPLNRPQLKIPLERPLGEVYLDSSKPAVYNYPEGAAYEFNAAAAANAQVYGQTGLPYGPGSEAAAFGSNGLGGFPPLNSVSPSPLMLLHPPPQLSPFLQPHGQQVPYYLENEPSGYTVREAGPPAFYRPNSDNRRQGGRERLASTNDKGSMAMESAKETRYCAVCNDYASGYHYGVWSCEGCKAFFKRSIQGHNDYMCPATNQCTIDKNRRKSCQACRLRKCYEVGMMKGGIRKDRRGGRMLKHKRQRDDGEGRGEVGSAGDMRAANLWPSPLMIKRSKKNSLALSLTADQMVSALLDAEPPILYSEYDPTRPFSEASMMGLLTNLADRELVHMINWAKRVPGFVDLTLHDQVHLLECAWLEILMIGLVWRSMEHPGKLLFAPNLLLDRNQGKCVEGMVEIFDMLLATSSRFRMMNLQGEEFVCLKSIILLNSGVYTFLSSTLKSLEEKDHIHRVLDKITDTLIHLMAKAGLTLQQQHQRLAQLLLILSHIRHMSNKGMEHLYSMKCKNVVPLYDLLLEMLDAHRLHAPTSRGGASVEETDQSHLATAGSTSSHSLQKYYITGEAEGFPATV
In short: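 VM7Luc4E2 cells (endogenous full-length ER-alpha, 4×ERE-luciferase), kept 5 days in phenol red-free, charcoal-stripped FBS medium; 4,000 cells/well. Compounds added with 0.1 nM (final) 17beta-estradiol, 22 hr at 37C; luminescence read with ONE-Glo after 30 min.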

[5] = qHTS assay to identify small molecule phospholipidosis (PLD) inducers (AID 1259344; active = well fitted curve in the direction sought with a large enough effect; an effect the other way counts as inactive or inconclusive)
In short: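 HepG2 cells grown on collagen I take up LipidTOX Red while exposed to compound for 24 h; after fixation they are imaged at 20x and pit metrics are extracted.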

[6] = qHTS assay to identify small molecule HDAC inhibitors (AID 1259364); note: top concentration of the series differs between compounds; nearly all actives have a fitted effect of over 45% in size
In short: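 Wild-type HCT-116 cells, plated overnight at 37 C, exposed to compounds 2 hr at 37 C; luminogenic HDAC-Glo substrate then added 30 min at room temperature. Luminescence reports relative endogenous class I/II HDAC activity.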

[7] = qHTS assay to identify small molecule HDAC inhibitors - cell viability counter screen (AID 1259365); note: series mostly up to about 92 µM; nearly all actives have a fitted effect of over 50% in size
In short: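 HCT-116 wild-type, overnight attachment; 2hr drug exposure, 37C; CellTiter-Glo luminescent ATP readout after 30min RT.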

[8] = qHTS assay to identify small molecule agonists of the sonic hedgehog signaling (Shh) pathway - cell viability counter screen (AID 1259366); note: nearly all actives have a fitted effect of over 50% in size; note: potency is the fitted concentration of half-maximal effect
In short: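 Compounds in DMSO were pin-transferred onto 3T3 Gli1-Luc cells that had settled 4hr; plates then stood 24hr at 37C and 5% CO2. One hour before the end, CellTiter-Fluor was added and fluorescence recorded.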

[9] = qHTS assay to identify small molecule antagonists of the sonic hedgehog signaling (Shh) pathway - cell viability counter screen (AID 1259367); note: nearly all actives have a fitted effect of over 55% in size
In short: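 After a 4 hr settling period, 3T3 Gli1-Luc cells were treated with DMSO-dissolved chemicals and conditioned medium, kept 24 hr at 37C in 5% CO2, and assayed for viability by CellTiter-Fluor fluorescence following 1 hr reagent incubation.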

[10] = qHTS assay to identify small molecule agonists of the sonic hedgehog signaling (Shh) pathway (AID 1259368; calls by dose curve;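 note: NIH/3T3-derived 3T3Gli1-Luc cells carrying a stable Gli1-driven firefly luciferase reporter; series mostly up to about 92 µM; nearly all actives have a fitted effect of over 15% in size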)
In short: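 NIH/3T3-derived 3T3Gli1-Luc cells with stably integrated Gli1-driven firefly luciferase, 2,000 cells/well, compounds added after 4 hr. Incubated 24 hr at 37C, 5% CO2; luminescence read after 30 min with luciferase reagent at room temperature.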

[11] = qHTS assay to identify small molecule antagonists of the sonic hedgehog signaling (Shh) pathway (AID 1259369; calls by dose curve; note: nearly all actives have a fitted effect of over 45% in size; note: potency is the fitted concentration of half-maximal effect)
In short: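 NIH/3T3-derived Gli1-Luc reporter cells plated 4 h, dosed with compound, then stimulated with conditioned medium for 24 h at 37 C. Firefly luciferase luminescence read after 30 min with detection reagent at room temperature.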

[12] = target: Estrogen receptor beta (Homo sapiens) (UniProt Q92731); assay: qHTS assay to identify small molecule agonists of the estrogen receptor beta (ER-beta) signaling pathway (AID 1259377; active = well fitted activation curve with a large enough effect in the signal ratio in the repeat runs, not every such curve was filed as active; the % refers to the signal ratio; note: potency is the fitted concentration of half-maximal effect)
Sequence of Estrogen receptor beta (Homo sapiens) (Q92731 whole entry, looked up): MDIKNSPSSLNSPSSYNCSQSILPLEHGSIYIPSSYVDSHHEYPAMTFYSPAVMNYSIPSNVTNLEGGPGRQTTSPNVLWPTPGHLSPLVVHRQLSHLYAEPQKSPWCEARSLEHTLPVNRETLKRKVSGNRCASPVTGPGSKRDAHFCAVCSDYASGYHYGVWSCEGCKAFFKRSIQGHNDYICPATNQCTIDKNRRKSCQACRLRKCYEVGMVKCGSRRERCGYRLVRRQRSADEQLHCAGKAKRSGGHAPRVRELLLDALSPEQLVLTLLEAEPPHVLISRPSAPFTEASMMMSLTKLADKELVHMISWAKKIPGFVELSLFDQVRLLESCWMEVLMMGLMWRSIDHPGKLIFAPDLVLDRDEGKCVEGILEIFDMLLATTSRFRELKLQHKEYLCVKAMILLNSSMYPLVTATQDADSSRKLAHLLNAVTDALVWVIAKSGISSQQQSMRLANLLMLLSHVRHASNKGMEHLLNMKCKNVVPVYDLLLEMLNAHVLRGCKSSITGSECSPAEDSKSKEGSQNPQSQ
In short: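 qHTS in ER-beta-UAS-bla HEK293T cells: 6 hr settling, then 16 hr compound at 37C, then LiveBLAzer substrate 2 h at RT before fluorescence reading.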

[13] = target: Estrogen receptor beta (Homo sapiens) (UniProt Q92731); assay: qHTS assay to identify small molecule antagonists of the estrogen receptor beta (ER-beta) signaling pathway (AID 1259378; active = well fitted inhibition curve with a large enough effect in the signal ratio in the repeat runs, not every such curve was filed as active; the % refers to the signal ratio; note: potency is the fitted concentration of half-maximal effect)
In short: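 ER-beta-UAS-bla HEK293T (GripTite) cells in 2% charcoal-stripped FBS medium were preincubated 6 hr at 37C, dosed with compound, then stimulated with 1 nM E2 (final) for 16 hr; beta-lactamase reporter read by B/G FRET fluorescence after 2 hr substrate loading.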

[14] = qHTS assay to identify small molecule agonists of the estrogen receptor beta (ER-beta) signaling pathway - cell viability counter screen (AID 1259380); note: nearly all actives have a fitted effect of over 30% in size; note: potency is the fitted concentration of half-maximal effect
In short: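 ER-beta-UAS-bla HEK293T cells in medium with 2% charcoal-stripped FBS, pre-incubated 6 hr, then treated 16 hr at 37C. Cytotoxicity read in the same wells by CellTiter-Glo luminescence after 30 min at room temperature.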

[15] = qHTS assay to identify small molecule antagonists of the estrogen receptor beta (ER-beta) signaling pathway - cell viability counter screen (AID 1259382); note: nearly all actives have a fitted effect of over 55% in size; note: potency is the fitted concentration of half-maximal effect
In short: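 ER-beta-UAS-bla HEK293T cells in 2% charcoal-stripped FBS medium, treated with compound plus 1 nM 17-beta-estradiol for 16 h at 37C. Viability read by CellTiter-Glo luminescence after 30 min at room temperature in the same wells.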

[16] = target: Estrogen receptor (Homo sapiens) (UniProt P03372); assay: qHTS assay to identify small molecule agonists of the estrogen receptor alpha (ER-alpha) signaling pathway in the presence of an antagonist (AID 1259383; calls by dose curve; note: nearly all actives have a fitted effect of over 15% in size; note: potency is the fitted concentration of half-maximal effect; for activation: top concentration of the series differs between compounds)
In short: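 VM7Luc4E2 cells express endogenous full-length ER-alpha with an ERE-luciferase reporter and were hormone-deprived for 5 days. Compounds at 15 concentrations were added with 10.0nM ICI-182,780 for 22hr at 37C. Luminescence was read with ONE-Glo.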

[17] = qHTS assay to identify small molecule agonists or antagonists of the thyroid stimulating hormone receptor (TSHR) signaling pathway - wild type cell line counter screen (AID 1259384; calls by dose curve)
In short: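 Wild-type HEK293 cells were plated 18 h at 37 C/5% CO2, pin-dosed with compound plus Ro20-1724 medium, held 30 min at room temperature, then given cAMP-d2 and anti-cAMP-cryptate; fluorescence was read after 1 h. Fifteen concentrations, triplicate.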

[18] = qHTS assay to identify small molecule agonists of the androgen receptor (AR) signaling pathway in the presence of an antagonist - cell viability counter screen (AID 1259379);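 note: MDA-kb2 human breast cancer cells carrying an MMTV luciferase reporter; series mostly up to about 92 µM; nearly all actives have a fitted effect of over 25% in size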
In short: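 MDA-kb2 cells (MMTV-luciferase, AR/GR), 3,000/well, 5 h attachment, then 3.0 µM nilutamide (final) and compounds at 15 concentrations. Viability by CellTiter-Fluor fluorescence after 16 h at 37 °C, 0% CO2, in the reporter wells.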

[19] = target: Androgen receptor (Homo sapiens) (UniProt P10275); assay: qHTS assay to identify small molecule antagonists of the androgen receptor (AR) signaling pathway using the MDA cell line in the presence of 0.5 nM R1881 (AID 1259243); note: nearly all actives have a fitted effect of over 50% in size; note: potency is the fitted concentration of half-maximal effect
Sequence of Androgen receptor (Homo sapiens) (P10275 whole entry, looked up): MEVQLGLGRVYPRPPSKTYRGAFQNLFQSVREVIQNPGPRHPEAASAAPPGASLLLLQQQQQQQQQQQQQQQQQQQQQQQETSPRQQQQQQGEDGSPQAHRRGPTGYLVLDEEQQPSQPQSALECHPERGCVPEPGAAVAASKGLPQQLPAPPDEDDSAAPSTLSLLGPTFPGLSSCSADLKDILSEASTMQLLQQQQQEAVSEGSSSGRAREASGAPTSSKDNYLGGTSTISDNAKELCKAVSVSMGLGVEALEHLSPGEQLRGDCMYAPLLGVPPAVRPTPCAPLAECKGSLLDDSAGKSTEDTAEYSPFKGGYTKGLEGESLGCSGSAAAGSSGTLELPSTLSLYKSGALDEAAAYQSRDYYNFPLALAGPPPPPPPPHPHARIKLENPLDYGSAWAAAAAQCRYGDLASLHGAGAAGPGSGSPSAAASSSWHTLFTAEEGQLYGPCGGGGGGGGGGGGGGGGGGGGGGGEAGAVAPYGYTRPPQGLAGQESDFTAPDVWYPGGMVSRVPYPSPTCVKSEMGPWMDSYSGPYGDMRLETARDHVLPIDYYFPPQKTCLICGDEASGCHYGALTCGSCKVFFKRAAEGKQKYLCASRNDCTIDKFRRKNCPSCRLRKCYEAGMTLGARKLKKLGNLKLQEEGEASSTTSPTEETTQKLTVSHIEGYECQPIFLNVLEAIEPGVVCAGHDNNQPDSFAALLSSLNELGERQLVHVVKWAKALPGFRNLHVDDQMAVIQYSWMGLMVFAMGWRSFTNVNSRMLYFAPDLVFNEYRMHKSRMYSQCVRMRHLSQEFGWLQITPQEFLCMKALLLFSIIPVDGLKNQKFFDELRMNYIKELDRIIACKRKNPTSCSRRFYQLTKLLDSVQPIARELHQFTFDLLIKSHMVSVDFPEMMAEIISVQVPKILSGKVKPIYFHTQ
In short: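 MDA-kb2 cells (MMTV-luciferase, responsive to AR and GR) at 3,000/well, rested 5 h at 37C, 0% CO2, then given compounds plus 0.5 nM R1881 (final) for 16 hr. Luciferase read with ONE-Glo after 30 min at room temperature.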

[20] = target: Androgen receptor (Homo sapiens) (UniProt P10275); assay: qHTS assay to identify small molecule agonists of the androgen receptor (AR) signaling pathway in the presence of an antagonist (AID 1259381; calls by dose curve; note: nearly all actives have a fitted effect of over 15% in size; note: potency is the fitted concentration of half-maximal effect)
In short: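 MDA-kb2 cells carrying MMTV-luciferase (AR/GR responsive), 3,000 cells/well, co-treated with 3.0 uM nilutamide final. Compounds at 15 concentrations, 16 hr at 37C without CO2. Luciferase luminescence read after 30 min with ONE-Glo.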
% is set by controls: 0 for no effect and ±100 for the full control effect.

COC(=O)C(Cl)C(=O)OC
inactive: Potency [1] | Potency [2] | Potency [3] | Potency [4] | outcome [5] | Potency [6] | Potency [7] | Potency [8] | Potency [9] | Potency [10] | Potency [11] | Potency [12] | Potency [13] | Potency [14] | Potency [15] | Potency [16] | outcome [17]

C[C@H]1CNCCc2ccc(Cl)cc21
inactive: Potency [1] | Potency [2] | Potency [3] | Potency [4] | PLD induction [5] 0.0663% [at 7.66 µM] | Potency [6] | Potency [7] | Potency [8] | Potency [9] | Potency [10] | Potency [11] | Potency [12] | Potency [13] | Potency [18] | Potency [16] | outcome [17]

O=C1C(Cl)C(CCl)CN1c1cccc(C(F)(F)F)c1 (centres undefined)
active: Potency [19] 3.86 µM
inactive: Potency [1] | Potency [2] | Potency [3] | Potency [6] | Potency [7] | Potency [8] | Potency [9] | Potency [10] | Potency [12] | Potency [13] | Potency [20] | Potency [15] | outcome [17]

C[C@]12CC[C@H]3[C@@H](CCC4=CC(=O)CC[C@@H]43)[C@@H]1CC[C@@H]2OC(=O)CCC1CCCCC1
inactive: Potency [1] | Potency [2] | Potency [3] | Potency [19] | Potency [4] | Potency [6] | Potency [7] | Potency [8] | Potency [9] | Potency [10] | Potency [11] | Potency [14] | Potency [15]
active: Potency [12] 1.19 µM | Potency [20] 0.0422 µM | Potency [16] 1.68 µM

Cc1ccc2ccccc2c1
inactive: Potency [1] | Potency [2] | Potency [3] | Potency [19] | Potency [4] | Potency [6] | Potency [7] | Potency [8] | Potency [9] | Potency [10] | Potency [11] | Potency [12] | Potency [13] | Potency [18] | Potency [14] | Potency [20] | Potency [15] | Potency [16] | outcome [17]

Cc1ccccc1C(=O)Nc1cccc(OC(C)C)c1
active: Potency [11] 17.2 µM | Potency [14] 19.3 µM
inactive: Potency [1] | Potency [2] | Potency [3] | Potency [19] | Potency [4] | Potency [6] | Potency [7] | Potency [8] | Potency [9] | Potency [10] | Potency [13] | Potency [18] | Potency [20] | Potency [16] | outcome [17]

O=C(O)C(F)(F)C(F)(F)C(F)(F)C(F)(F)C(F)(F)C(F)(F)C(F)(F)C(F)(F)C(F)(F)F
inactive: Potency [1] | Potency [2] | Potency [3] | Potency [4] | Potency [6] | Potency [7] | Potency [8] | Potency [9] | Potency [10] | Potency [18] | Potency [15] | Potency [16] | outcome [17]
active: Potency [14] 10.9 µM

O=C1c2ccccc2C(=O)C1C(=O)C(c1ccccc1)c1ccccc1
inactive: Potency [1] | Potency [2] | Potency [3] | outcome [5] | Potency [6] | Potency [7] | Potency [8] | Potency [9] | Potency [10] | Potency [11] | Potency [12] | Potency [18] | Potency [14] | Potency [15] | outcome [17]
active: Potency [13] 23.7 µM

C=CC(=O)OCCCCO
active: Potency [8] 61.1 µM
inactive: Potency [1] | Potency [2] | Potency [3] | Potency [4] | Potency [6] | Potency [7] | Potency [10] | Potency [12] | Potency [13] | Potency [14] | Potency [15] | outcome [17]

C=CC(=O)OCC(C)O (centres undefined)
inactive: Potency [1] | Potency [2] | Potency [3] | Potency [4] | Potency [6] | Potency [7] | Potency [9] | Potency [10] | Potency [11] | Potency [12] | Potency [18] | Potency [14] | Potency [15] | Potency [16] | outcome [17]

O=C(CBr)OCc1ccccc1
inactive: Potency [1] | Potency [2] | Potency [3] | Potency [4] | Potency [6] | Potency [7] | Potency [8] | Potency [9] | Potency [10] | Potency [13] | Potency [18] | Potency [14] | Potency [15] | Potency [16]

c1ccc(CN2CCNCC2)cc1
inactive: Potency [1] | Potency [2] | Potency [3] | outcome [5] | Potency [6] | Potency [7] | Potency [8] | Potency [9] | Potency [11] | Potency [12] | Potency [13] | Potency [18] | Potency [14] | Potency [15] | outcome [17]

COC(=O)C(C)N(C(=O)Cc1ccccc1)c1c(C)cccc1C (centres undefined)
inactive: Potency [1] | Potency [2] | Potency [3] | Potency [4] | Potency [6] | Potency [7] | Potency [8] | Potency [9] | Potency [10] | Potency [18] | Potency [20] | Potency [16] | outcome [17]
active: Potency [14] 61.1 µM

N#C/C(N)=C(/N)C#N
inactive: Potency [1] | Potency [2] | Potency [3] | Potency [4] | Potency [6] | Potency [7] | Potency [8] | Potency [9] | Potency [11] | Potency [12] | Potency [13] | Potency [18] | Potency [14] | Potency [15] | Potency [16] | outcome [17]

C#CCOC(C(=O)OCCN(C)C)(c1ccccc1)c1ccccc1
inactive: Potency [1] | Potency [2] | Potency [3] | outcome [5] | Potency [6] | Potency [7] | Potency [8] | Potency [9] | Potency [10] | Potency [11] | Potency [12] | Potency [13] | Potency [18] | Potency [14] | Potency [15] | outcome [17]

CC(O)(CS(=O)(=O)c1ccc(F)cc1)C(=O)Nc1ccc(C#N)c(C(F)(F)F)c1 (centres undefined)
active: Potency [14] 31.8 µM | Potency [15] 28.3 µM
inactive: Potency [1] | Potency [2] | Potency [3] | outcome [5] | Potency [6] | Potency [7] | Potency [8] | Potency [9] | Potency [12] | Potency [18] | Potency [16]

CCC(COC(=O)c1cc(OC)c(OC)c(OC)c1)(c1ccccc1)N(C)C (centres undefined)
inactive: Potency [1] | Potency [2] | Potency [3] | outcome [5] | Potency [6] | Potency [7] | Potency [8] | Potency [9] | Potency [10] | Potency [12] | Potency [13] | Potency [18] | Potency [14] | Potency [15]
